Measured values taken from PubChem BioAssay (Tox21).
Inconclusive results are not listed. Active and inactive are the calls of the source. Unless noted, the call rests on the fitted dose curve; in most records, active means well fitted curve in the direction sought with a large enough effect in the repeat runs; inconclusive means weak or mixed curves; inactive means no such curve, though single readings can be large; an effect the other way counts as inactive or inconclusive.

Key:
[1] = qHTS assay to identify small molecule antagonists of the estrogen related receptor (ERR) signaling pathway from Tox21 library - cell viability counter screen (AID 1224834); further: nearly all actives have a fitted effect of over 30% in size; further: potency means the concentration at half of the fitted maximal effect
Summary of the method: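 Fluorescence from CellTiter-Fluor gives the viability read-out, taken 30 min after reagent addition. Before that, ERR cells seeded 6 h earlier were incubated with compounds for 17.5 h at 37 C.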

[2] = biological target: Luciferin 4-monooxygenase (Photinus pyralis) (UniProt P08659); test: qHTS assay to identify small molecule inhibitors of firefly luciferase (AID 1224835); further: nearly all actives have a fitted effect of over 25% in size; further: potency means the concentration at half of the fitted maximal effect
Summary of the method: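 Inhibition of purified Photinus luciferase is measured by luminescence. Substrate levels (D-luciferin, ATP) sit at their KM values. Each compound is tested in a concentration series.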

[3] = qHTS assay to identify small molecule agonists of the constitutive androstane receptor (CAR) signaling pathway - cell viability counter screen (AID 1224836); further: nearly all actives have a fitted effect of over 45% in size; further: potency means the concentration at half of the fitted maximal effect
Summary of the method: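 Viability read-out: CellTiter-Fluor fluorescence after 23 h compound exposure at 37 C/5% CO2 in double-stable HepG2-CYP2B6-hCAR cells, with PK11195 present at 0.75 uM final; compounds tested in 15-point titration.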

[4] = qHTS assay to identify small molecule antagonists of the constitutive androstane receptor (CAR) signaling pathway - cell viability counter screen (AID 1224837); further: nearly all actives have a fitted effect of over 45% in size; further: potency means the concentration at half of the fitted maximal effect
Summary of the method: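 HepG2-CYP2B6-hCAR cells, 2500/well, 4 hr pre-incubation; compound titration, 15 conc.; CITCO 50 nM final; 23 hr, 37 C/5% CO2; CellTiter-Fluor, fluorescence intensity.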

[5] = biological target: Nuclear receptor subfamily 1 group I member 3 (Homo sapiens) (UniProt Q14994); test: qHTS assay to identify small molecule antagonists of the constitutive androstane receptor (CAR) signaling pathway (AID 1224838);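 further: HepG2 cells stably expressing hCAR with CYP2B6 luciferase reporter stimulated by CITCO; nearly all actives have a fitted effect of over 40% in size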
Summary of the method: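 HepG2-CYP2B6-hCAR cells; 4 h pre-incubation; cpd (15 conc) + CITCO 50 nM final; 24 h, 37 C/5% CO2; ONE-Glo, luminescence.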

[6] = qHTS assay to identify small molecule antagonists of the estrogen related receptor signaling pathway with the pleiotropic PPARgamma coactivator (PGC) from Tox21 10K library - cell viability counter screen (AID 1224840; active means well fitted cell-killing curve with a large enough effect in the repeat runs, not every such curve was filed as active; further: nearly all actives have a fitted effect of over 40% in size; further: potency means the concentration at half of the fitted maximal effect)
Summary of the method: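 PGC/ERR cells, 2,000/well; 6 h pre-incubation 37 C/5% CO2; cpd in DMSO via pin tool; 17.5 h 37 C; CellTiter-Fluor, 30 min; fluorescence.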

[7] = biological target: Thyrotropin receptor (Homo sapiens) (UniProt P16473); test: qHTS assay to identify small molecule agonists of the thyroid stimulating hormone receptor (TSHR) signaling pathway (AID 1224843; calls by dose curve; further: nearly all actives have a fitted effect of over 45% in size)
Summary of the method: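 HEK293 cells stably bearing the thyrotropin receptor were plated at 800 cells/well and challenged with compound (30 min, RT). Accumulated cAMP was quantified via cAMP-d2 competing for cryptate-tagged antibody.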

[8] = qHTS assay to identify small molecule agonists of the hypoxia (HIF-1) signaling pathway - cell viability counter screen (AID 1224844; calls by dose curve; further: nearly all actives have a fitted effect of over 50% in size; further: potency means the concentration at half of the fitted maximal effect)
Summary of the method: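 ME-180 HRE-bla cells, 2,000/well, 0.5% dialyzed FBS; 5 hr settle, 17 hr compound at 37C/5% CO2; CCF4-AM reporter read first, then CellTiter-Glo luminescence after 30 min RT.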

[9] = qHTS assay to identify small molecule agonists of the hypoxia (HIF-1) signaling pathway (AID 1224846; active means well fitted activation curve with a large enough effect in the signal ratio in the repeat runs, not every such curve was filed as active; the % refers to the signal ratio)
Summary of the method: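 Cell line: CellSensor HRE-bla ME-180; 2,000 cells/well; 0.5% dialyzed FBS; 5 h preincubation; DMSO compound pin transfer; 17 h, 37C, 5% CO2; CCF4-AM added; bla FRET signal scored for activation.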

[10] = qHTS assay to identify small molecule agonists of H2AX - cell viability counter screen (AID 1224847; calls by dose curve;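 further: wild-type CHO-K1 cells; top concentration of the series differs between compounds; nearly all actives have a fitted effect of over 30% in size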)
Summary of the method: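 CHO-K1 wt, 1000 cells/well, o/n 37C; cpds 15 conc, 3 h 37C, 0.76% DMSO; CellTiter-Glo, 30 min RT, luminescence.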

[11] = qHTS RealTime-Glo MT Cell Viability Assay in HEK293 cells - 32 hour (AID 1224868); further: top concentration of the series differs between compounds; nearly all actives have a fitted effect of over 50% in size
Summary of the method: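 HEK293 cells were seeded at 600 cells/well together with NanoLuc luciferase and cell-permeant prosubstrate, preincubated 5 h at 37 C/5% CO2, then given compound in DMSO by pintool. Luminescence from viable-cell prosubstrate reduction was read repeatedly over 40 h.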

[12] = A CellTox Green Cytotoxicity Assay to monitor cytotoxicity in HEK293 cells - 0 hour (AID 1224869); further: nearly all actives have a fitted effect of over 50% in size
Summary of the method: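 Nonlytic real-time cytotoxicity: HEK293 + CellTox Green reagent plated, 5 h preincubation, pintool compound addition (23 nL in DMSO), 37 C for 40 h, fluorescence measured at successive time points.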

[13] = biological target: Nuclear receptor subfamily 1 group I member 3 (Homo sapiens) (UniProt Q14994); test: qHTS assay to identify small molecule agonists of the constitutive androstane receptor (CAR) signaling pathway (AID 1224839); further: nearly all actives have a fitted effect of over 15% in size; further: potency means the concentration at half of the fitted maximal effect;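 on activation: HepG2 cells stably carrying human CAR and a CYP2B6 luciferase reporter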
Summary of the method: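 Luminescence read-out (ONE-Glo, 30 min, room temperature) from double-stable HepG2-CYP2B6-hCAR cells exposed 24 h to 15-point compound series in presence of 0.75 uM PK11195 final.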

[14] = qHTS assay to identify small molecule agonists of H2AX (AID 1224845; active means well fitted activation curve with a large enough effect in the signal ratio in the repeat runs, not every such curve was filed as active; the % refers to the signal ratio)
Summary of the method: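 Phospho-H2AX Ser139 measured by HTRF (ex 320 nm; em 665 and 620 nm) after 24 hr antibody incubation. Compounds, 15 concentrations, 0.76% DMSO, were applied to CHO-K1 cells for 3hr at 37C before lysis.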

[15] = qHTS RealTime-Glo MT Cell Viability Assay in HepG2 cells - 24 hour (AID 1224867); further: nearly all actives have a fitted effect of over 50% in size
Summary of the method: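 HepG2 cells were seeded at 600 cells/well together with NanoLuc luciferase and a cell-permeant prosubstrate, preincubated 5 h at 37 C/5% CO2, then pin-dosed with compounds in DMSO. Nonlytic luminescence from viable cells was read at each time point.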

[16] = qHTS assay to identify small molecule antagonists of the estrogen related receptor signaling pathway with the pleiotropic PPARgamma coactivator (PGC) from Tox21 10K library (AID 1224841; call rule not given here)
Summary of the method: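 PGC/ERR cell line, 2,000 cells/well; 6 h pre-incubation 37 C/5% CO2; compounds (DMSO) pinned in; 18 h, 37 C; One-Glo, 30 min RT; luminescence.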

[17] = qHTS assay to identify small molecule agonists of the estrogen related receptor signaling pathway with the pleiotropic PPARgamma coactivator (PGC) from Tox21 10K library (AID 1224842); further: nearly all actives have a fitted effect of over 15% in size
Summary of the method: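 Luminescence from One-Glo (30 min, room temperature) measured after PGC/ERR cells had 18 h at 37 C with pinned compound (23 nL in DMSO). Cells had been seeded at 2,000 per well and pre-incubated 6 h.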

[18] = qHTS assay to identify small molecule agonists of the estrogen related receptor (ERR) signaling pathway from Tox21 library (AID 1224849; calls by dose curve; further: nearly all actives have a fitted effect of over 15% in size); settings: ERR reporter cell line, ONE-Glo luciferase, 18 h; at 92.4 µM (top of the series) unless noted
Summary of the method: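 ERR cells, 6 h pre-incubation 37 C/5% CO2; cpd in DMSO pinned; 18 h 37 C; ONE-Glo added, 30 min RT; luminescence read. Agonist mode, qHTS.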

[19] = qHTS assay to identify small molecule antagonists of the estrogen related receptor (ERR) signaling pathway from Tox21 library (AID 1224848); further: nearly all actives have a fitted effect of over 50% in size
Summary of the method: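 Reading was by luminescence 30 min after ONE-Glo addition. Before that, ERR cells at 2,000 per well had rested 6 h at 37 C/5% CO2 and then received pin-tooled compounds in DMSO for 18 h at 37 C.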
On the % scale 0 is the no-effect control and ±100 the full control effect.

Nuclear receptor subfamily 1 group I member 3 (Homo sapiens), sequence (Q14994 whole entry, looked up): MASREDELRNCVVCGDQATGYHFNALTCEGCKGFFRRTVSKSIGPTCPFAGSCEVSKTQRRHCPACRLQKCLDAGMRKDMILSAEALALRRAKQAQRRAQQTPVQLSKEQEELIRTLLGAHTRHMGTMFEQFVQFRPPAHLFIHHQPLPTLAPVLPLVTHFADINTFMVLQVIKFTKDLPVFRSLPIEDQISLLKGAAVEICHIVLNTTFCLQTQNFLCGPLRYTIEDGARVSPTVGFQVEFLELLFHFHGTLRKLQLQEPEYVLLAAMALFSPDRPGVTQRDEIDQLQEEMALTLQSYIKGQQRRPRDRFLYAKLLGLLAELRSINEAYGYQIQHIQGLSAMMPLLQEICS
Luciferin 4-monooxygenase (Photinus pyralis), sequence (P08659 whole entry, looked up): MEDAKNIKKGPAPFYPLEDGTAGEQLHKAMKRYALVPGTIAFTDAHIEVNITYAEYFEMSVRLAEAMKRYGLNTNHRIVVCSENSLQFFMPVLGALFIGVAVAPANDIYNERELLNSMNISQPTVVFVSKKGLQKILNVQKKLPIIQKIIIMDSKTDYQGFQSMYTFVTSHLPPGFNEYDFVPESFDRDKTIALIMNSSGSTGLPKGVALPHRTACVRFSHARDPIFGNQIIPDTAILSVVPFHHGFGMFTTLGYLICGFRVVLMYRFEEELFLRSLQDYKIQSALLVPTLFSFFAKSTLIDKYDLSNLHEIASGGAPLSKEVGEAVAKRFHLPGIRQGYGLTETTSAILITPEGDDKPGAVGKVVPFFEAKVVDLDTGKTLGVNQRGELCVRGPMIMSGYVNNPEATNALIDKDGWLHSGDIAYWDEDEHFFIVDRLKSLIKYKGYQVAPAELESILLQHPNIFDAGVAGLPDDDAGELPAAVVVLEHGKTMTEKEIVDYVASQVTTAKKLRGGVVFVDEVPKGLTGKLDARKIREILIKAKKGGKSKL
Thyrotropin receptor (Homo sapiens), sequence (P16473 whole entry, looked up): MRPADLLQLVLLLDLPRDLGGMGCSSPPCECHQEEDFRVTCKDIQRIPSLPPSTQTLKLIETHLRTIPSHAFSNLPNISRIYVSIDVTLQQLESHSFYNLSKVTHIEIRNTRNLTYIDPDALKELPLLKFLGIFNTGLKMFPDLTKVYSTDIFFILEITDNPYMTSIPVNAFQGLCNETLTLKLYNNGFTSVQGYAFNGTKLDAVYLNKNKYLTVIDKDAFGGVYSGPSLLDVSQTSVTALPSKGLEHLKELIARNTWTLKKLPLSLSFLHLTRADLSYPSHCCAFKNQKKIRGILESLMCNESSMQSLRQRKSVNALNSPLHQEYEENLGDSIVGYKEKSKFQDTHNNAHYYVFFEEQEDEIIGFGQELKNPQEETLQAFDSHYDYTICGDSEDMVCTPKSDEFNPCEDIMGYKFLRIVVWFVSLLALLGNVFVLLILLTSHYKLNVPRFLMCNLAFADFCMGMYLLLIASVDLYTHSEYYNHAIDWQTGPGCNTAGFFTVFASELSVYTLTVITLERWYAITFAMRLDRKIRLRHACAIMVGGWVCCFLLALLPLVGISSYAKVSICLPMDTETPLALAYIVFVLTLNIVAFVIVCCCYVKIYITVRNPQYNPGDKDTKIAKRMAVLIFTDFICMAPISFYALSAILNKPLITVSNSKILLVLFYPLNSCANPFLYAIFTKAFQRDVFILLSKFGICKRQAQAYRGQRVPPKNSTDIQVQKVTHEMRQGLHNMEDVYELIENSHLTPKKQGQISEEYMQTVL

COc1cc(S(=O)(=O)Nc2ccccc2)c(OC)cc1N
inactive: Potency [1] | Potency [2] | Potency [3] | Potency [4] | Potency [5] | Potency [6] | Potency [7] | Potency [8] | outcome [9] | Potency [10] | Potency [11] | Potency [12]

CCOC(=O)C(C)O (stereo not drawn)
inactive: Potency [1] | Potency [2] | Potency [3] | Potency [4] | Potency [5] | Potency [13] | Potency [6] | Potency [8] | Potency [14] | outcome [9] | Potency [10] | Potency [15] | Potency [11] | Potency [12]

CCN(CC)CCOC(=O)C(c1ccccc1)c1ccccc1
inactive: Potency [1] | Potency [2] | Potency [3] | Potency [4] | Potency [5] | Potency [13] | Potency [6] | Potency [8] | Potency [14] | Potency [10] | Potency [15] | Potency [11] | Potency [12]

CC(=O)OCC(C)C
inactive: Potency [1] | Potency [2] | Potency [3] | Potency [4] | Potency [5] | Potency [13] | Potency [6] | Potency [8] | Potency [14] | outcome [9] | Potency [10] | Potency [15] | Potency [11] | Potency [12]

CC(C)N(C)C
inactive: Potency [1] | Potency [2] | Potency [3] | Potency [4] | Potency [5] | Potency [13] | Potency [6] | Potency [8] | Potency [14] | outcome [9] | Potency [10] | Potency [15] | Potency [11] | Potency [12]

CC(=O)OCC(=O)[C@@]1(OC(C)=O)[C@@H](C)C[C@H]2[C@@H]3C[C@H](F)C4=CC(=O)C=C[C@]4(C)[C@@]3(F)[C@@H](O)C[C@@]21C
inactive: Potency [1] | Potency [2] | Potency [3] | Potency [4] | Potency [5] | Potency [13] | Potency [6] | Potency [14] | Potency [10] | Potency [15] | Potency [11] | Potency [12]

CN1CCCN(C(c2ccccc2)c2ccc(Cl)cc2)CC1 (stereo not drawn)
inactive: Potency [2] | Potency [13] | Potency [16] | Potency [17] | Potency [7] | Potency [14] | activity change, positive = activation [18] -29.3% [at 42.5 µM] | Potency [12]
active: Potency [1] 29.8 µM | Potency [3] 26.6 µM | Potency [4] 29.8 µM | Potency [6] 26.6 µM | Potency [8] 21.3 µM

CC(=O)OCCC(C)CC(C)(C)C (stereo not drawn)
inactive: Potency [1] | Potency [2] | Potency [3] | Potency [4] | Potency [13] | Potency [6] | Potency [16] | Potency [17] | Potency [7] | Potency [8] | outcome [9] | Potency [10] | Potency [19] | activity change, positive = activation [18] 4.15% | Potency [15] | Potency [12]

CC1CCCC(=O)C1=O (stereo not drawn)
inactive: Potency [1] | Potency [2] | Potency [3] | Potency [4] | Potency [5] | Potency [13] | Potency [6] | Potency [8] | Potency [14] | outcome [9] | Potency [10] | Potency [15] | Potency [11] | Potency [12]

CC(C)COC(=O)c1ccc(O)cc1
active: Potency [2] 44.7 µM
inactive: Potency [1] | Potency [3] | Potency [4] | Potency [5] | Potency [6] | Potency [8] | outcome [9] | Potency [10] | Potency [15] | Potency [12]

CCCOC(=O)c1c(Cl)c(Cl)c(Cl)c(Cl)c1C(=O)OCCC
inactive: Potency [1] | Potency [2] | Potency [3] | Potency [4] | Potency [5] | Potency [6] | Potency [16] | Potency [17] | Potency [8] | Potency [14] | outcome [9] | Potency [10] | Potency [19] | Potency [15] | Potency [11] | Potency [12]

c1ccc(CNc2ncnc3c2ncn3C2CCCCO2)cc1 (stereo not drawn)
inactive: Potency [1] | Potency [3] | Potency [4] | Potency [5] | Potency [6] | Potency [8] | outcome [9] | Potency [10] | Potency [15] | Potency [12]
active: Potency [2] 39.9 µM | Potency [13] 9.69 µM

O=C(C(=O)c1ccco1)c1ccco1
inactive: Potency [1] | Potency [2] | Potency [3] | Potency [4] | Potency [5] | Potency [13] | Potency [6] | Potency [8] | outcome [9] | Potency [10] | Potency [15] | Potency [12]

Cc1cc(CCCOc2c(C)cc(-c3noc(C(F)(F)F)n3)cc2C)on1
active: Potency [13] 23.7 µM
inactive: Potency [1] | Potency [2] | Potency [3] | Potency [4] | Potency [5] | Potency [6] | Potency [8] | Potency [14] | outcome [9] | Potency [15] | Potency [12]

CC[C@H]1OC(=O)[C@H](C)[C@@H](O[C@H]2C[C@@](C)(OC)[C@@H](O)[C@H](C)O2)[C@H](C)[C@@H](O[C@@H]2O[C@H](C)C[C@H](N(C)C)[C@H]2O)[C@](C)(O)C[C@@H](C)C(=O)[C@H](C)[C@@H](O)[C@]1(C)O
inactive: Potency [1] | Potency [2] | Potency [3] | Potency [4] | Potency [5] | Potency [13] | Potency [6] | Potency [8] | Potency [14] | Potency [10] | Potency [15] | Potency [11] | Potency [12]
